In all, about 360,000 compounds went through this assay and about 8,200 (2.3%) were called active. This is one part of a sample in which actives are shown more often than they occur. Cut-off read from the data, not from the text of the source: active = inhibition above about 27%; inactive = the rest.
What follows are compounds tested against Fructose-bisphosphate aldolase (Mycobacterium tuberculosis (strain ATCC 25618 / H37Rv)) (UniProt P9WQA3) (assay: Mtb FBA enzyme inhibitors, primary screen, biochemical, fluorescence, strain H37Rv (AID 588726;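 note: 0% = vehicle and 100% = reference inhibitor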)). Settings: purified M. tuberculosis FBA, fluorescence read-out, at 1 µM, hits give high values.
Chain of Fructose-bisphosphate aldolase (Mycobacterium tuberculosis (strain ATCC 25618 / H37Rv)) (P9WQA3 whole entry, looked up): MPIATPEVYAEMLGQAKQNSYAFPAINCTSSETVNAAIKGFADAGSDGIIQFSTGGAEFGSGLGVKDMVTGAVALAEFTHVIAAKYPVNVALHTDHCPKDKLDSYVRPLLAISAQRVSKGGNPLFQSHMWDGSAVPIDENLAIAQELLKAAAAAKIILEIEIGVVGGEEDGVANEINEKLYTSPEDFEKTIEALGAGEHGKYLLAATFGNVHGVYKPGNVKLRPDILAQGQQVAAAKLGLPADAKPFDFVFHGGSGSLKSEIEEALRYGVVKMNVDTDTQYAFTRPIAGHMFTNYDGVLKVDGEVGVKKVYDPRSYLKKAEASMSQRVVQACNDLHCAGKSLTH
With Cc1cccc(C)c1NC(=O)C1CCCN1C(=O)OC(C)(C)C (centres undefined) the inhibition was -0.82% (inactive). Cc1ccc(NN=C2C(=O)OC(C)(C)OC2=O)c(C)c1 was tested, and the inhibition was -7.26% (inactive). In the case of COc1ccc2sc(-c3ccc(N(C)C)cc3)c(-c3ccc4cc[nH]c4c3)c2c1, the inhibition is reported as 41% (active). For CC(C)(C)OC(=O)C[C@@H]1C/C=C\C[C@H](CC(=O)N[C@@H](CO)Cc2ccccc2)C(=O)N[C@H](Cc2ccccc2)COC1=O, the inhibition was 3.41% (inactive). CCOc1ccc2nc(NCCNS(=O)(=O)c3ccccc3)c(C#N)cc2c1 was tested, and the inhibition was 40.1% (active). Cc1nc(NCc2ccccc2)c(C(N)=O)c2c1COC(C)(C)C2 was tested, and the inhibition was 22.3% (inactive). In the case of OC(COCCC12CC3CC(CC(C3)C1)C2)CN1CCCCC1 (centres undefined), the inhibition is reported as -2.2% (inactive). O=C(NCCc1ccccc1)c1c[nH]c2ccc(F)cc2c1=O was tested, and the inhibition was -1.25% (inactive). In the case of CC(C)c1ccc(/C=C/C(=O)NCCCN2CCOCC2)cc1, the inhibition is reported as 0.72% (inactive). With COc1ccc(CCNC(=O)CSc2nc(C)nc3c2oc2ccccc23)cc1OC the inhibition was 0.84% (inactive). With Cn1cccc1C(C#N)c1ccccc1C#N (centres undefined) the inhibition was -1.4% (inactive). CCOC(=O)c1c(C)oc2cc(Sc3ccccc3)c(O)c(O)c12 was tested, and the inhibition was -6.47% (inactive). With O=C(CSCc1ccccc1Cl)NNC(=O)c1ccccc1 the inhibition was -0.9% (inactive). For CN(c1ccc2nc3ccccc3c(=O)n2n1)C1CCCCC1, the inhibition was 1.09% (inactive). CC(C)(C)Nc1c(-c2cccs2)nc2ccccn12 was tested, and the inhibition was 76.1% (active). COc1ccccc1N(CC(=O)NC1CCCC1)C(=O)C1(C)CC(=O)N=C2C=CC(C)=CN21 (centres undefined) was tested, and the inhibition was 123% (active). For Cc1ccc2c(C(=O)CN3CCCC3)c(C)[nH]c2c1, the inhibition was -0.06% (inactive). For Cc1c(CCC(=O)O)c(=O)oc2c(C)c(OCc3ccccc3Cl)ccc12, the inhibition was 5.47% (inactive). For Cc1cccn2c(=O)c3cc(C(=O)NC4CCCCC4)sc3nc12, the inhibition was 9.42% (inactive). With COC(=O)c1cccnc1NC(=S)NC(C)C the inhibition was -6.99% (inactive). For O=C(NCCN1CCOCC1)c1cc(-c2cccs2)nc2ccccc12, the inhibition was 67.9% (active). In the case of COC(=O)c1c(-c2ccsc2)oc2ccc(-c3cc(OC)c(OC)c(OC)c3)cc12, the inhibition is reported as 27.6% (active). With CC(C)(C)NC(=O)NC(=O)COC(=O)C1(C)CC1(Cl)Cl (centres undefined) the inhibition was 0.89% (inactive). CCOc1ccc(C(C)=O)cc1COC(=O)CN1C(=O)NC2(CCCC2)C1=O was tested, and the inhibition was -0.88% (inactive). For CN1C(=O)c2ccc(C(=O)Nc3ccc(Br)cn3)cc2C1=O, the inhibition was -2.34% (inactive). CCOC(=O)[C@H]1[C@H]2COc3ccc(C)cc3[C@@H]2N2C(=O)CN(Cc3ccc(F)cc3)C(=O)[C@@]12C was tested, and the inhibition was 0.55% (inactive). For COc1ccc2oc(C(=O)NCc3ccco3)c(C)c2c1, the inhibition was 25.3% (inactive). CS(=O)(=O)Nc1ccc(C2=NN(S(C)(=O)=O)C(c3cccs3)C2)cc1 (centres undefined) was tested, and the inhibition was 73.8% (active). In the case of CC(C)c1ccc(N(C(=O)c2ccco2)C(C(=O)NC2CCCC2)c2cccnc2)cc1 (centres undefined), the inhibition is reported as -3.97% (inactive). For Cc1cc(N=Nc2ccc3ccccc3c2)ccc1O, the inhibition was -3.13% (inactive). CC(=O)Nc1ccc(Oc2ccc3c(c2)C(=O)NC3=O)cc1 was tested, and the inhibition was 2.21% (inactive). CNC(=O)c1nnn(-c2ccccc2)c1C(=O)NC was tested, and the inhibition was 3.79% (inactive). O=C(NC1CCCC1)C(c1ccco1)N(C(=O)c1ccco1)c1ccc(F)cc1 (centres undefined) was tested, and the inhibition was -0.27% (inactive). In the case of COCc1cc(=O)[nH]c(-c2ccc(C(F)(F)F)cc2)n1, the inhibition is reported as 2.51% (inactive). With CC1(C(=O)NCc2cccc3ccccc23)CCN1Cc1ccc(-c2ccccc2)o1 (centres undefined) the inhibition was 2.7% (inactive). In the case of c1ccc2c(NC3C4CC5CC(C4)CC3C5)nc(N3CCOCC3)nc2c1 (centres undefined), the inhibition is reported as 37.7% (active). For CCN(CC)S(=O)(=O)c1ccc(NC(=O)c2cccnc2Cl)c(NC(=O)c2cccnc2Cl)c1, the inhibition was -0.1% (inactive). With CC1(C)CN(c2ccc(-c3ccnc4ncnn34)cc2)C1=O the inhibition was 809% [above what the read-out allows, likely interference] (active). CCOC(=O)c1[nH]c2ccc(C)cc2c1N=C(C)N(C)C was tested, and the inhibition was 1.43% (inactive). For CCc1cccc2c(=O)c(C(=O)NCCCOC)c[nH]c12, the inhibition was 1.41% (inactive). CSc1ccc(/C=N/N2CCN(Cc3ccccc3Cl)CC2)cc1 was tested, and the inhibition was -4.01% (inactive). Cn1c(-c2ccco2)nc2cc3ccccc3cc21 was tested, and the inhibition was 81.7% (active). CN(CCC#N)c1ncnc2scc(-c3ccccc3)c12 was tested, and the inhibition was 4.16% (inactive). CCOC(=O)NN1C(=O)c2ccccc2NC1c1ccccc1O (centres undefined) was tested, and the inhibition was 26.2% (inactive). For O=C1OCCN1C(=O)[C@H]1[C@H](c2ccc(F)cc2)C(c2ccccc2)=NN1c1ccc(Br)cc1, the inhibition was 42.2% (active). With COc1ccc(N(CC(=O)NC2CCCCC2)C(=O)CNC(=O)c2ccco2)c(OC)c1 the inhibition was 3.44% (inactive). In the case of O=C1CC(c2cccc(Br)c2)C2=C(CCCC2=O)N1 (centres undefined), the inhibition is reported as 11.8% (inactive). Cc1noc(C)c1COc1ccc2ccc(=O)oc2c1 was tested, and the inhibition was 28.6% (active). In the case of Cc1nc2ccc(NC(=O)C3CCCCC3)cc2s1, the inhibition is reported as 2.5% (inactive). In the case of CCCCC(NC(=O)c1cccc(Br)c1)C(=O)O (centres undefined), the inhibition is reported as 3.7% (inactive). O=C(Nc1nccs1)C1CCCN1S(=O)(=O)c1cccc2cccnc12 (centres undefined) was tested, and the inhibition was -1.37% (inactive). With Cc1ccc(CNC(=O)c2ccccc2CCc2ccccc2)cc1 the inhibition was -1.34% (inactive). In the case of CCN(c1cccc(C)c1)S(=O)(=O)c1ccc(-c2coc(C)n2)cc1, the inhibition is reported as 3.59% (inactive). In the case of O=C(CCNC(=O)c1ccc(Br)cc1)NCC(c1ccco1)N1CCCCC1 (centres undefined), the inhibition is reported as -0.35% (inactive). In the case of COc1cc2c(cc1O)C(SC)=NC(C)(C)C2, the inhibition is reported as 0.86% (inactive). In the case of COc1ccc(C2CC(c3cccs3)=NN2C(=O)COC(=O)c2cc3ccccc3cc2O)cc1OC (centres undefined), the inhibition is reported as -0.95% (inactive). CCN(CC)c1ccc([N+](=O)[O-])cc1C(=O)O was tested, and the inhibition was -17.9% (inactive). With CCOC(=O)[C@@H]1[C@H]2COc3cc(OC)ccc3[C@H]2N2C(=O)N(c3ccc(F)cc3)C(=O)[C@]12C the inhibition was 0.06% (inactive). For CCc1n[nH]c(=S)n1/N=C/c1c[nH]c2ccc(Br)cc12, the inhibition was 4.89% (inactive). With NS(=O)(=O)c1ccc2nc(NC(=O)C3=COCCO3)sc2c1 the inhibition was 1.72% (inactive). For Cc1[nH]n(-c2ccccc2)c(=O)c1CCOC(=O)c1ccc(C(F)(F)F)cc1, the inhibition was -0.48% (inactive). In the case of CC(C)(C)CN1CCNC(=O)C1CC(=O)NC1Cc2ccccc2C1 (centres undefined), the inhibition is reported as 1.64% (inactive). With Cc1ccccc1CCN(CC(=O)NC1CCCCC1)C(=O)c1csnn1 the inhibition was -2.02% (inactive). With Cc1ccc(-c2cnc(C(O)c3cccc(C)c3C)[nH]2)cc1 (centres undefined) the inhibition was -6.24% (inactive). For COc1cccc(-c2coc3cc4oc(=O)c(CC(=O)O)c(C)c4cc23)c1, the inhibition was 6.49% (inactive). O=C(N/C(=C\c1ccc([N+](=O)[O-])cc1)C(=O)N1CCOCC1)c1cccc(Br)c1 was tested, and the inhibition was -1.01% (inactive). In the case of CN(C)c1ccc(/C=N/NC(=O)c2ccc(Cn3cc(Br)cn3)o2)cc1, the inhibition is reported as 0.83% (inactive). In the case of Cc1ccc(S(=O)(=O)N2CCN(C(=O)c3ccc(-n4cncn4)c([N+](=O)[O-])c3)CC2)cc1, the inhibition is reported as -0.25% (inactive). With O=C(COC(=O)CC1CC2CCC1C2)NC(=O)NC1CCCC1 (centres undefined) the inhibition was -0.01% (inactive). N#Cc1nc(COc2ccc(Cl)cc2)oc1N1CCCC1 was tested, and the inhibition was -2.71% (inactive). N#CC1(Nc2ccc3c4c(cccc24)CC3)CCCCC1 was tested, and the inhibition was 48% (active). With O=C(O)c1cccnc1Sc1ncnc2sc3c(c12)CCC3 the inhibition was 53.6% (active). For c1ccc(-c2cn3c(n2)CCc2ccc4cccnc4c2-3)cc1, the inhibition was 6.65% (inactive). In the case of Cc1oc(-c2ccccc2F)nc1CS(=O)(=O)CC(=O)NCCCN(C)C1CCCCC1, the inhibition is reported as -2.64% (inactive). For CCOC(=O)N1CCC(NC(=O)c2cnn3ccccc23)CC1, the inhibition was 30.3% (active). In the case of OC[C@@H]1CN(Cc2ccc3c(c2)OCO3)C[C@H](n2cnc3c(NCc4ccco4)ncnc32)O1, the inhibition is reported as 0.71% (inactive). In the case of Cc1nc2nc[nH]n2c(=O)c1C/C=C/c1ccccc1, the inhibition is reported as -4.22% (inactive). COc1ccc(-n2c(C)nn(CC3CC3)c2=O)cc1 was tested, and the inhibition was -1.25% (inactive). In the case of COc1ccc(C)cc1N(CC(=O)N1CCCC1)S(=O)(=O)c1ccccc1, the inhibition is reported as -1.91% (inactive). With Cc1ccc(NS(=O)(=O)c2c(C)[nH]c(C)c2C(=O)N2CCCCC2)c(C)c1 the inhibition was 1.03% (inactive). With CCCc1cc(=O)[nH]c(SCC(=O)N2CCN(S(=O)(=O)c3ccc(C)cc3C)CC2)n1 the inhibition was -1.1% (inactive). Cc1ncoc1C(=O)N1CCCC(C(=O)c2ccc3c4c(cccc24)CC3)C1 (centres undefined) was tested, and the inhibition was 17.8% (inactive). CCCc1cc(=O)n2[nH]c(SCc3ccccc3)nc2n1 was tested, and the inhibition was -0.14% (inactive). In the case of Cc1nc(N2CCOCC2)c2c(C)c(C(=O)Nc3ccc(C(F)(F)F)cc3)sc2n1, the inhibition is reported as 2.82% (inactive). In the case of CCOCCCNc1c(CC)c(C)c(C#N)c2nc3ccccc3n12, the inhibition is reported as 4.3% (inactive). With Cc1ccc(CSCC(=O)N(C)CC(=O)Nc2ccc(C)cc2)cc1 the inhibition was -2.58% (inactive). CS(=O)(=O)N(CC(=O)N1CCCC1)Cc1ccccc1 was tested, and the inhibition was 1.15% (inactive). In the case of CC(CN1CCOCC1)OC(=O)c1ccc(C(C)(C)C)cc1 (centres undefined), the inhibition is reported as -5.4% (inactive). COC(=O)c1noc(C)c1-c1ccnn1C(=O)c1ccc(Cl)cc1 was tested, and the inhibition was 29.4% (active). With O=C(c1ccc(Cl)s1)N(Cc1nnc(-c2ccccc2Cl)o1)C1CC1 the inhibition was -1.65% (inactive). For CCOCCCNC(=O)C(NC(=O)CNC(=O)c1ccccc1)c1ccc(C)cc1 (centres undefined), the inhibition was -3.14% (inactive). In the case of CCCCNC(=O)c1ccccc1NC(=O)C1=C(C)OCCS1, the inhibition is reported as 1.28% (inactive). For Cc1c(OC(C)C(=O)N[C@@H](Cc2ccccc2)C(=O)O)ccc2c3c(c(=O)oc12)CCCC3 (some centres undefined), the inhibition was 57.5% (active). For Cc1ccc2[nH]c(=O)c(COC(=O)c3ccccn3)cc2c1, the inhibition was 1.82% (inactive).
